Screens: PubChem BioAssay, National Center for Advancing Translational Sciences (NCATS)
3T3 cytotox: Cytotoxic Profiling in NIH 3T3 Cell Line of Diverse Libraries Using Quantitative High-Throughput Screening. NIH 3T3 viability, CellTiter-Glo ATP luminescence, 48-72 h. Potency, µM (titrated, usually from 96.7 µM), usual class: inhibitors. 94,000 tested, 4.3% active. AID 1345082, 2018; further: nearly all actives have a fitted effect of over 55% in size
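First NIH 3T3 cells are plated at 400 cells/well; next compound is pinned in; then plates incubate 48 or 72 hr at 37 °C; finally CellTiter-Glo is added and luminescence read after 10 min.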
GPT2 inh: Primary qHTS assay for inhibitors of Glutamate pyruvate transaminase 2 (GPT2) | Recombinant GPT2, coupled pyruvate oxidase/HRP Amplex Red fluorescence | Alanine aminotransferase 2 (Homo sapiens), Q8TD30 | 100,000 tested, 0.25% active | Potency, µM (series often up to 57.7 µM), usual class: inhibitors; further: nearly all actives have a fitted effect of over 60% in size
Target sequence (Q8TD30 whole entry, looked up): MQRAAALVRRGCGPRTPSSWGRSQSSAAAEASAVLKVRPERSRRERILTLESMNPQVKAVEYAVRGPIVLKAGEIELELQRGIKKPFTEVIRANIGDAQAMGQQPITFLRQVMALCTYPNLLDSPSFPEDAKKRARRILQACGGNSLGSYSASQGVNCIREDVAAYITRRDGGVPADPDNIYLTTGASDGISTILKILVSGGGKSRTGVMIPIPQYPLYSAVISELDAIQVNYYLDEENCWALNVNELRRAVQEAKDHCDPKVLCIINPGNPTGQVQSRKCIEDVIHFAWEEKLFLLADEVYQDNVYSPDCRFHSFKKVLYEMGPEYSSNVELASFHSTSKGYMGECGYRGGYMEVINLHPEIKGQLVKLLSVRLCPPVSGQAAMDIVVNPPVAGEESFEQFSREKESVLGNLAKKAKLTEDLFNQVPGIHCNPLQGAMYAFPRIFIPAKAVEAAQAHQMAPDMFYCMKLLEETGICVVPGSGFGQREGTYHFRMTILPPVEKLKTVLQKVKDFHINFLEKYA
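Recombinant GPT2 (10ng/uL) with 250uM a-KG and 2mM L-alanine, 30 min at room temperature, in HEPES pH 7.5 buffer. Pyruvate detected by pyruvate oxidase/HRP/Amplex Red fluorescence after 30 min in the dark; AOA (50uM) as positive control.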
hNpr1 antagonist: Natriuretic polypeptide receptor (hNpr1) antagonism - Primary qHTS | Atrial natriuretic peptide receptor 1 (Homo sapiens), P16066 | HEK293 hNpr1 GloSensor cGMP, ANP-stimulated luminescence | Potency, µM (top dose mostly 46.3 µM), usual class: inhibitors | 76,000 tested, 1.6% active | AID 1347048, 2019; calls by dose curve; further: nearly all actives have a fitted effect of over 60% in size
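HEK293 cells stably expressing human Npr1 and cGMP GloSensor pGS-40F, loaded 2 h with 2% GloSensor reagent, given compound 30 min at room temperature. Luminescence read before and 20 min after 0.1 nM hNppA.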
HEK293 tox: Cytotoxic Profiling in HEK 293 Cell Line of Diverse Libraries Using Quantitative High-Throughput Screening; HEK 293 viability, ATP luminescence (CellTiter-Glo), 48-72 h; Potency, µM (top dose mostly 115 µM), actives largely listed as inhibitors; 94,000 tested, 6.6% active; further: nearly all actives have a fitted effect of over 60% in size
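HEK 293 cells seeded at 250 cells/well were exposed to compound for 48 or 72 hr at 37 degree Celsius. Viability taken as ATP content by CellTiter-Glo luminescence.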
Luciferase inh: Firefly luciferase inhibition profiling of diverse chemical library using quantitative high-throughput screening; Luciferin 4-monooxygenase (Photinus pyralis), P08659; purified P. pyralis luciferase, luminescence, biochemical; Potency, µM (doses to about 115 µM), actives largely listed as inhibitors; 76,000 tested, 2.5% active; AID 1347043, 2019; further: nearly all actives have a fitted effect of over 65% in size
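Biochemical qHTS: compound (6-point titration) added to 10uM D-luciferin plus 10uM ATP in Tris acetate pH 7.5 buffer with Mg, Tween-20 and BSA, then purified enzyme at 10nM; light output imaged.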
A number is an active result; – = inactive; ? = inconclusive; · = not tested or not shown; ! = a repeat was not active; [ ] = another dose, or the depositor's remark. This is a sample that favours compounds with a hit; in the whole collection about 10% have one here. Unless noted, the call rests on the fitted dose curve; in most records, active means well fitted curve in the direction sought with a large enough effect; inconclusive means small, poorly fitted or top-dose-only effect, or another doubt; inactive means no such curve, though single readings can be large; an effect the other way counts as inactive or inconclusive.

SMILES	3T3 cytotox	GPT2 inh	hNpr1 antagonist	HEK293 tox	Luciferase inh
O=C(C1CCOC1)N1CCC2(CC1)NCCc1c2[nH]c2ccccc12 (stereo not drawn)	–	–	–	–	–
Cn1ncc2c(C(=O)N3CCN(c4ncccn4)CC3)cc(-c3ccc(Cl)nc3)nc21	35µM!	?	·	?	·
COc1ccc(-c2nccc3c(=O)cc(N(C)C)oc23)cn1	50µM	–	–	–	–
Cc1ncsc1C(=O)N1CCC2(CC1)OC(=O)N(Cc1cccnc1)C2(C)c1ccccc1 (stereo not drawn)	22.4µM	–	–	–	–
COc1ccc(Nc2n[nH]c(C(O)c3cccc(C(F)(F)F)c3)n2)cn1 (stereo not drawn)	?	–	–	?	–
CCOC(=O)[C@@H]1CN(C(=O)C2CCCC2)[C@H]2c3ccc(OC)cc3O[C@@H]12	–	·	·	?	·
O=C(Nc1cc(F)cc(F)c1)c1cnc(-c2ccc(F)cc2)nc1-c1ccncc1	20µM	–	?	22.4µM	?
COc1ccc(CCNC(=O)c2nc3cccnc3n(C3CCCCC3)c2=O)cc1	?	–	·	?	·
CN(C)c1cccc(Oc2nnnn2[C@H]2CO[C@H]3[C@@H]2OC[C@@H]3NC(=S)Nc2cccc(C#N)c2)c1	?	–	–	45µM	–
Cc1nc2c(c(N3CCCC(COc4cccc(F)c4)C3)n1)CCNCC2 (stereo not drawn)	?	–[11.5 µM]	–	22µM	–
CCOCCCNc1ncnc2c1CN(C1CCCNC1)C(=O)CN2C (stereo not drawn)	–	–	·	–	·
Oc1ccc(OCc2ccccc2)cc1	·	–	·	·	·
COc1ccc(C(=O)N2CCOCC3(CN(Cc4cc(C)cc(F)c4)C3)C2)cc1OC	?	–	–	8.9µM	–
COCCNC[C@@H]1C=C(C)[C@H](Cc2nnc(-c3ccc(OC)cc3)o2)C[C@H]1C(C)C	28.2µM	?	–	28.2µM	–
COc1ccccc1N1CCN(C(=O)C[C@@H]2CCNC[C@@H]2Cc2cc(-c3ccc(F)cc3)on2)CC1	?	–	–	?	–
CN1CCN(C(=O)N2CCCC(CNS(=O)(=O)c3cccs3)C2)CC1 (stereo not drawn)	–	–	–	–	–
CC(C)CCN1CCC(N2CCN(C(=O)c3ccc(C(F)(F)F)cc3)CC2)C1=O (stereo not drawn)	–	–	–	–	–
COc1ccc(CN2CC3(CCN(C(=O)c4cc(-c5ccc(F)cc5)n[nH]4)CC3)C2=O)cc1	?	–	–	89.1µM	–
CCOc1cc(C(=O)NC2CCN(c3cc(-c4ccc(F)cc4)[nH]n3)C2)cc(OCC)c1OCC (stereo not drawn)	25µM	–	–	35µM	–
CC(=O)N1CCN(c2nc3c(s2)CC(C(=O)NCc2ccc(C(C)C)cc2)CC3)CC1 (stereo not drawn)	?	–	?	44.7µM	–
Cc1cccc(CN2CCNc3cc(Nc4cccnc4)ncc3C2)c1	?	–	–	?	–
Cc1ccc(-c2cnc3n[nH]c(-c4ccccc4)c3n2)cc1	?	–	–	32µM	–
Cc1ccc(-n2c(C3CCN(C(=O)COc4ccc(F)cc4)CC3)n[nH]c2=O)cc1	?	–	–	–	–
O=C(CO[C@H]1CN(Cc2ccc(C(=O)O)cc2)C[C@H]1F)Nc1ccccc1O	–	–	–	–	–
O=C(c1ccccc1Cl)N1CCN(C(=O)c2nc3cccnc3n(C3CC3)c2=O)CC1	–	–	·	–	·
SMILES	3T3 cytotox	GPT2 inh	hNpr1 antagonist	HEK293 tox	Luciferase inh
COc1cccc(N2C(=O)NC(=NC3CCCCC3)C23CCN([S+](=O)([O-])c2cccc(C(F)(F)F)c2)C3)c1 (stereo not drawn)	?	–	–	?	–
COc1ccc(CC2CCOC3(CCN(C(=O)c4cc5ccccc5[nH]4)CC3)C2)cc1 (stereo not drawn)	?	–	–	31.6µM	–
O=c1ncn(Cc2ccccc2)c2ccc(-c3ccc(F)cc3F)nc12	89µM	–	–	–	–
COc1ccc(-c2cc(C[C@H]3CNCC[C@H]3CC(=O)Nc3nccs3)no2)cc1	79.4µM	–	–	100µM	–
O=C(NCc1ccc(F)cc1)C1CCCN(Cc2cccc(-c3ccsc3)c2)C1 (stereo not drawn)	?	–	·	?	·
Cc1ccc(C(=O)N2CCC23Cc2ccccc2NC3=O)cc1 (stereo not drawn)	–	–	–	100µM	–
CC(=O)NCCNC(=O)C[C@@H]1CCNC[C@@H]1Cc1cc(-c2ccccc2)on1	–	–	–	–	–
Cc1ccc(NC(=O)Cn2c(-c3cccc(Cl)c3)nc(C)c(CCO)c2=O)cc1	39.8µM	–	–	25.1µM	–
COc1ccc(C(=O)N2CCn3c(nnc3C3CC3)C2)cc1	–	–	–	–	–
COc1ccc(-c2cccc(C(=O)N3CCC(NC(=O)c4ccccc4C)CC3)c2)nn1	–	·	·	?	·
CC(C)NC(=O)C1CCCN1Cc1ccc(-c2cncnc2)cc1 (stereo not drawn)	–	–	·	–	·
Cc1cccc(CN2CCc3nc(C(=O)NCc4ccccc4)oc3CC2)c1	?	–	–	?	–
O=C(NC1CCN(Cc2ccc(-c3ccsc3)cc2)C1)c1cccc(Cl)c1 (stereo not drawn)	?	–	·	45µM	·
COc1ccc(NC(=O)[C@@H]2C[C@@H](c3ccc(F)cc3)N(CCOc3ccccc3)C2)cc1	?	–	?	?	–
O=C1OCC2(CCN(Cc3c[nH]c4ccccc34)C2)N1Cc1ccccc1 (stereo not drawn)	89.1µM	–	–	?	–
O=C(c1ccc(Cl)cc1)N1CCC(Cc2nc(-c3cnccn3)no2)CC1	25µM	?	?	?	–
COc1ncccc1-c1ncc2c(n1)OCCN(c1ccccc1)C2=O	?	–	–	–	–
O=C(c1cccc(Cl)c1)N1CCC2(C1)NC(=O)N(Cc1ccc(Cl)cc1)C2=O (stereo not drawn)	40µM	–	?	?	–
COCCCNC(=O)C1CCN(C(=O)c2nnn3c2COC(c2ccc(C)cc2)C3)CC1 (stereo not drawn)	–	–	–	–	40µM
Cc1ccc(C(=O)N2CCC(Cc3nc(-c4cnccn4)no3)CC2)c(C)c1	–	–	–	?	–
CCCCCNC(=O)C1CCCN(c2nccc(Nc3ccccc3OC)n2)C1 (stereo not drawn)	?	–	·	39.8µM	·
Cc1ccc(-c2ccc3c(n2)CN(C)C(=O)CO3)cc1	?	–	?	?	89µM
COc1ccc(Nc2ccnc(N3CCC(NC(=O)c4ccccc4F)CC3)n2)cc1	?	–	·	50µM	·
Cc1cc(-c2cnc3n[nH]c(-c4ccccc4)c3n2)ccn1	?	–	–	?	–
